In PubChem BioAssay AID651742 (Broad Institute, 2012) one finds cytotoxicity (signal decrease) data, which are given here for 60 molecules.

Out of some 5,600 compounds screened, about 780 (14%) were called active. Not shown: some 3% with an inconclusive outcome.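 The calls were made as follows: active = mean signal decrease across replicates above about 35% based on untreated-well scatter, with enough replicates individually passing (limit read from the data); inconclusive = no rule stated though some were filed; inactive = the rest.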 The list is a sample of the results.

A short description of this assay: NIH3T3 cell viability loss – cherry-pick, single point, cytotoxicity control for T. cruzi proliferation inhibitor project, confirmation (AID 651742).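 Also: 0% = median of neutral control wells and 100% = median of positive control wells.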 The following applies: NIH/3T3 viability, CellTiter-Glo ATP luminescence, 90 h; at 8.35 µM; active compounds read high. For orientation: Cellular ATP, detected with luciferase, serves as a proxy for viable cell number.
In the case of `O=C(c1cccc(F)c1)N1CCCCN2[C@H](CO)[C@H](c3ccc(-c4ccncc4)cc3)[C@H]2C1`, the cytotoxicity (signal decrease) was -11.1% (inactive).
On to `C[C@@H]1CN([C@H](C)CO)C(=O)c2cc(NS(=O)(=O)c3ccc(Cl)cc3)ccc2O[C@@H](C)CCCCO[C@H]1CN(C)Cc1ccccc1`, for which the cytotoxicity (signal decrease) is 1.2% (inactive).
The value for `C[C@@H]1CCCCO[C@H](CN(C)Cc2ccc(C(F)(F)F)cc2)[C@H](C)CN([C@H](C)CO)C(=O)c2cc(NC(=O)Nc3ccc(F)cc3)ccc2O1` was -14.3% (inactive).
The value for `C[C@@H]1CN([C@@H](C)CO)S(=O)(=O)c2ccc(-c3ccncc3)cc2O[C@@H]1CN(C)C(=O)Nc1ccc(F)cc1` was -4.35% (inactive).
For `CCN(C[C@H]1[C@H](c2ccccc2)[C@H](CO)N1C(=O)C1CC1)C(=O)NC1CCCC1`, the cytotoxicity (signal decrease) was -12.5% (inactive).
The value for `C[C@@H]1CN([C@@H](C)CO)S(=O)(=O)c2ccc(-c3cccc(F)c3)cc2O[C@@H]1CN(C)S(=O)(=O)c1ccccc1` was 46.5% (active); that for `O=S(=O)(c1ccccc1)N1CC[C@@H]2[C@@H](CO)Nc3ccc(C#Cc4cccc(F)c4)cc3[C@@H]21` was 33% (inactive).
The value for `COc1ccc(S(=O)(=O)N2CCCCN3[C@H](C2)[C@H](c2ccc(C#CCC(C)C)cc2)[C@@H]3CO)cc1` was 20.8% (inactive); that for `Cc1ccc(S(=O)(=O)Nc2ccc3c(c2)C(=O)N([C@@H](C)CO)C[C@@H](C)[C@H](CN(C)C(=O)Nc2cccc4ccccc24)OCCCC[C@H](C)O3)cc1` was -10.9% (inactive).
Then `C[C@H](CO)N1C[C@H](C)[C@@H](CN(C)Cc2ccc(-c3ccccc3)cc2)Oc2ccc(NC(=O)CCC(F)(F)F)cc2CC1=O`, with 32.2% (inactive).
As for `C[C@@H]1CCCCO[C@H](CN(C)C(=O)Nc2cccc3ccccc23)[C@H](C)CN([C@H](C)CO)C(=O)c2cc(NS(=O)(=O)c3cccs3)ccc2O1`, the cytotoxicity (signal decrease) was 2.6% (inactive).
Then `C[C@@H]1CN([C@H](C)CO)C(=O)c2cc(C#Cc3ccccn3)cnc2O[C@H]1CN(C)Cc1ccccc1`, with -3.21% (inactive).
On to `CC(C)(O)C#Cc1ccc([C@@H]2[C@H](CO)N3CCCCN(C(=O)c4cccc(F)c4)C[C@@H]23)cc1`, for which the cytotoxicity (signal decrease) is -14.5% (inactive).
The value for `CCCNC(=O)N1[C@@H]2c3cccc(=O)n3C[C@H]1[C@H](CO)[C@H]2C(=O)NCC(F)(F)F` was 19.4% (inactive); that for `C[C@@H]1CN([C@H](C)CO)C(=O)c2cc(NC(=O)Nc3ccc(F)cc3)ccc2O[C@@H](C)CCCCO[C@H]1CN(C)Cc1ccc(Cl)c(Cl)c1` was 40.8% (active); that for `C[C@@H]1CCCCO[C@@H](CN(C)Cc2ccc(C(F)(F)F)cc2)[C@@H](C)CN([C@H](C)CO)C(=O)c2cc(NC(=O)Nc3ccccc3)ccc2O1` was -2.03% (inactive).
Then `C[C@@H]1CN([C@@H](C)CO)C(=O)CCCn2cc(nn2)CO[C@@H]1CN(C)S(=O)(=O)c1ccccc1F`, with -3.89% (inactive); and `COc1ccc(NC(=O)Nc2ccc3c(c2)C(=O)N([C@H](C)CO)C[C@H](C)[C@H](CN(C)S(=O)(=O)c2ccc(Cl)cc2)OCCCC[C@H](C)O3)cc1`, with -12.7% (inactive); and `C[C@@H]1CN([C@H](C)CO)C(=O)CCCn2nncc2CO[C@@H]1CN(C)Cc1ccc(C(=O)Nc2ccccc2N)cc1`, with 14.8% (inactive).
As to `Cc1noc(C)c1S(=O)(=O)Nc1ccc2c(c1)C(=O)N([C@@H](C)CO)C[C@H](C)[C@@H](CN(C)C(=O)Nc1cccc3ccccc13)OCCCC[C@H](C)O2`, the cytotoxicity (signal decrease) was 7.99% (inactive).
The value for `COc1ccc(CN(C)C[C@H]2Oc3ccc(NS(=O)(=O)c4ccc(Cl)cc4)cc3CC(=O)N([C@@H](C)CO)C[C@H]2C)cc1` was 12.2% (inactive); that for `C[C@H](CO)N1C[C@H](C)[C@H](CN(C)Cc2ccc(-c3ccccc3)cc2)Oc2ccc(NC(=O)Nc3ccc(F)cc3)cc2CC1=O` was 43.5% (active).
Then `COc1cccc(C#Cc2ccc([C@@H]3[C@H](C#N)N[C@H]3CO)cc2)c1`, with -25.2% (inactive); and `OC[C@@H]1[C@H](c2ccc(C#Cc3ccccc3)cc2)[C@@H]2CN(Cc3cncnc3)CCCCN12`, with 41.5% (active); and `C[C@H](CO)N1C[C@H](C)[C@H](CN(C)C(=O)Nc2ccc3c(c2)OCO3)Oc2ncc(C#Cc3cccc(F)c3)cc2C1=O`, with 66.2% (active).
Then `CC(C)CC#Cc1cnc2c(c1)C(=O)N([C@@H](C)CO)C[C@@H](C)[C@H](CN(C)C(=O)Cc1ccncc1)O2`, with -12% (inactive); and `C[C@H]1CN([C@@H](C)CO)C(=O)c2cc(NC(=O)Nc3ccc4c(c3)OCO4)ccc2O[C@@H]1CN(C)Cc1ccc(Oc2ccccc2)cc1`, with 16% (inactive).
As to `N#C[C@@H]1[C@@H](c2ccc(/C=C/c3ccccc3)cc2)[C@@H](CO)N1C(=O)C1CC1`, the cytotoxicity (signal decrease) is 23.9% (inactive).
The value for `C[C@@H]1CN([C@@H](C)CO)C(=O)c2cc(NC(=O)Nc3ccc4c(c3)OCO4)ccc2O[C@@H]1CN(C)Cc1ccc(Oc2ccccc2)cc1` was 22.6% (inactive); that for `COc1cccc(S(=O)(=O)N2CCCCN3[C@H](CO)[C@H](c4ccc(-c5ccncc5)cc4)[C@H]3C2)c1` was 9.65% (inactive).
The value for `C[C@H](CO)N1C[C@H](C)[C@H](CN(C)S(=O)(=O)c2ccccc2)Oc2ncc(-c3cccc(C(F)(F)F)c3)cc2C1=O` was 33.1% (inactive); that for `Cc1ccc(S(=O)(=O)Nc2ccc3c(c2)C(=O)N([C@H](C)CO)C[C@H](C)[C@H](CN(C)Cc2ccc(Cl)c(Cl)c2)O3)cc1` was 17% (inactive).
The value for `O=C(Nc1cc(F)ccc1F)N1CCCCN2[C@H](CO)[C@@H](c3ccc(-c4cncnc4)cc3)[C@H]2C1` was 15% (inactive); that for `O=C(NCC1CCCCC1)[C@H]1[C@H](CO)[C@H]2Cn3c(cccc3=O)[C@H]2N1C(=O)CC1CC1` was 0.341% (inactive); that for `O=C(C[C@H]1CC[C@@H]2[C@H](COC[C@H](O)CN2Cc2ccc(Oc3ccccc3)cc2)O1)N1CCN(c2ccccc2)CC1` was -0.257% (inactive).
Turning to `CC(=O)N1CC[C@@H]2[C@H](CO)Nc3ccc(C#Cc4ccccc4F)cc3[C@@H]21`, the cytotoxicity (signal decrease) was -0.01% (inactive).
`O=C(Nc1ccccc1F)N1CCCCN2[C@H](CO)[C@@H](c3ccc(-c4cccnc4)cc3)[C@H]2C1`: the cytotoxicity (signal decrease) was 5.63% (inactive).
Then `O=C(Nc1ccc(-c2ccccc2)cc1)[C@H]1[C@H](CO)[C@H]2Cn3c(cccc3=O)[C@H]2N1CC1CC1`, with 8.32% (inactive); and `C[C@@H]1CCCCO[C@H](CN(C)Cc2ccc(Cl)c(Cl)c2)[C@H](C)CN([C@@H](C)CO)C(=O)c2cc(NC(=O)C3CCCCC3)ccc2O1`, with 12.1% (inactive); and `COc1ccccc1-c1ccc2c(c1)O[C@@H](CN(C)C)[C@H](C)CN([C@H](C)CO)S2(=O)=O`, with -9.91% (inactive).
The value for `COc1ccc(S(=O)(=O)N(C)C[C@H]2OCCCC[C@H](C)Oc3ccc(NS(=O)(=O)c4ccc(F)cc4)cc3C(=O)N([C@@H](C)CO)C[C@@H]2C)cc1` was -16.9% (inactive).
`O=C(CN1CCOCC1)N1CCCCN2[C@@H](CO)[C@H](c3ccc(-c4ccccc4)cc3)[C@@H]2C1`: the cytotoxicity (signal decrease) is 8.85% (inactive).
Then `C[C@@H]1CCCCO[C@@H](CN(C)CC2CC2)[C@H](C)CN([C@H](C)CO)C(=O)c2cc(NC(=O)C3CCCCC3)ccc2O1`, with -17.8% (inactive).
For the molecule `Cc1cccc(-c2ccc([C@@H]3[C@H](CO)N4CCCCN(C(=O)c5ccc6c(c5)OCO6)C[C@@H]34)cc2)c1`, the cytotoxicity (signal decrease) is 69.7% (active).
Then `C[C@@H]1CN([C@H](C)CO)C(=O)c2cc(C#CC3CCCCC3)cnc2O[C@@H]1CN(C)C(=O)NC1CCCC1`, with 26.3% (inactive); and `C[C@@H]1CN([C@H](C)CO)C(=O)Cc2cc(NC(=O)c3ccncc3)ccc2O[C@H]1CN(C)Cc1ccc(-c2ccccc2)cc1`, with 32.8% (inactive); and `C[C@H]1CN([C@@H](C)CO)C(=O)c2cccc(NS(=O)(=O)c3cn(C)cn3)c2O[C@@H]1CN(C)CC1CCCCC1`, with -8.55% (inactive).
On to `C[C@@H]1CN([C@H](C)CO)S(=O)(=O)c2ccc(C#CCC3CCCC3)cc2O[C@H]1CN(C)C(=O)CC1CC1`, for which the cytotoxicity (signal decrease) is -5.41% (inactive).
Then `C[C@@H]1CN([C@@H](C)CO)S(=O)(=O)c2ccc(C#CCN(C)C)cc2O[C@H]1CN(C)C(=O)C1CC1`, with 19.8% (inactive); and `C[C@H](CO)N1C[C@H](C)[C@@H](CN(C)S(=O)(=O)c2ccccc2)Oc2ncc(C#Cc3ccccc3F)cc2C1=O`, with 37.2% (active).
As for `CCCC#Cc1ccc([C@@H]2[C@@H](C#N)N(C(=O)C3CCCC3)[C@@H]2CO)cc1`, the cytotoxicity (signal decrease) was 14.1% (inactive).
Then `C/C=C/c1ccc([C@H]2[C@@H](CNC(C)C)N(c3nc(CC)cs3)[C@H]2CO)cc1`, with 7.64% (inactive).
On to `C[C@H](CO)N1C[C@H](C)[C@H](CN(C)Cc2ccc(C(F)(F)F)cc2)OCCCC[C@H](C)Oc2ccc(NS(=O)(=O)c3ccc(Cl)cc3)cc2C1=O`, for which the cytotoxicity (signal decrease) was 98.8% (active).
The value for `COc1ccccc1-c1ccc2c(c1)O[C@H](CN(C)S(=O)(=O)c1ccc(C)cc1)[C@@H](C)CN([C@H](C)CO)S2(=O)=O` was 26.4% (inactive); that for `C[C@@H]1CN([C@H](C)CO)C(=O)c2cc(-c3cncnc3)cnc2O[C@H]1CN(C)C(=O)Nc1ccc2c(c1)OCO2` was -12.9% (inactive); that for `O=C(Nc1cc(Cl)cc(Cl)c1)N[C@H]1CC[C@@H](CCNS(=O)(=O)c2cccc(F)c2)O[C@H]1CO` was 2.47% (inactive).
Then `O=S(=O)(Cc1ccccc1)N1CCCCN2[C@@H](CO)[C@@H](c3ccc(-c4ccc(F)cc4)cc3)[C@@H]2C1`, with 68.5% (active); and `C[C@@H]1CN([C@H](C)CO)S(=O)(=O)c2ccc(-c3cccc(F)c3)cc2O[C@H]1CN(C)S(=O)(=O)c1ccc(F)cc1`, with 54.4% (active); and `CCC(=O)N1CCCCN2[C@H](C1)[C@@H](c1ccc(-c3ccc(F)cc3)cc1)[C@@H]2CO`, with 15.5% (inactive).
Then `C[C@H](O)C#Cc1ccc([C@H]2[C@H]3CN(S(=O)(=O)Cc4ccccc4)CCCCN3[C@H]2CO)cc1`, with 10.3% (inactive).
